Reference: ChEMBL document CHEMBL1201862, “PubChem BioAssay data set” (2004)
Screen size: about 53,000 […]; about 4,900 (9.2%) were called active. Cut-off read from the data, not from the text of the source: active = GI50 up to about 1.1 µM and inactive = higher. Many of the other results were omitted from the sample, so actives are more common in it than they were. Measured potencies and affinities stand elsewhere.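 These data come from cells grown in 96-well plates and exposed to compound for 48 hours at five concentrations. At the GI50, growth is halved.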

Each substance was assayed on NCI-H522 (assay: NCI tumour cell line growth inhibition, 48 h).
MERCURIC CHLORIDE, CHEMBL1374360 was tested, and the GI50 was 518 nM.
DIBUTYLDICHLOROSTANNANE, CHEMBL1088184 was tested, and the GI50 was 130 nM.
With DICHLORODIPHENYLSTANNANE, CHEMBL1088185 the GI50 was 1000 nM.
